Reference: PubChem BioAssay (NCATS)
Several values for one entry are separate records, joined by “and”; a condition that tells them apart may be missing. Equal entries are not always repeated. Records with an inconclusive call do not appear. Activity calls are given as the source filed them. Calls follow the shape of the dose curve; as a rule, active = well fitted inhibition curve with a large enough effect; inconclusive = small, poorly fitted or top-dose-only effect; inactive = flat fitted curve, though single readings scatter.

Each compound was assayed against Ubiquitin carboxyl-terminal hydrolase 1 (Homo sapiens) (UniProt O94782) (assay: Inhibitors of USP1/UAF1: Pilot qHTS (AID 504865; also: nearly all actives have a fitted effect of over 35% in size;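 as to activity change, negative = inhibition: rhodamine fluorescence freed from ubiquitin-rhodamine substrate followed over time; top concentration of the series differs between compounds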)). Details: purified USP1/UAF1, Ub-rhodamine cleavage fluorescence; series mostly up to 114 µM; activity change, negative = inhibition: at the top concentration.
Source text: Deubiquitinating enzymes (DUBs) are a class of enzymes that can cleave isopeptide bond formed between the C-terminal carboxylate of ubiquitin and a lysine side-chain amino group on the target protein. Among them, ubiquitin specific proteases (USPs) constitute the largest DUB family. Human USPs are emerging as promising targets for pharmacological intervention because of their connection to a number of human diseases, including prostate, colon and breast cancer (1, 2), pediatric acute lymphoblastic leukemia (3), and familial cylindromatosis (4). The advantage of inhibiting USPs lies in the potential specificity of therapeutic intervention that can lead to better efficacy and reduce nonspecific side effects.
In a collaboration between the University of Delaware and the NIH Chemical Genomics Center, a high-throughput screen assay was developed to screen for USP1/UAF1 inhibitors. This miniaturized assay has a fluorescent read-out and is used to screen the NIH Molecular Libraries Small Molecule Repository (MLSMR) in order to identify a small molecule that inhibits USP1.
NIH Chemical Genomics Center [NCGC]
NIH Molecular Libraries Probe Centers Network [MLPCN]
Assay Submitter (PI): Zhihao Zhuang, University of Delaware
1. Priolo, C., et al. (2006) The isopeptidase USP2a protects human prostate cancer from apoptosis. Cancer Res 66, 8625-8632
2. Popov, N., et al. (2007) The ubiquitin-specific protease USP28 is required for MYC stability. Nat Cell Biol 9, 765-774
3. De Pitta, C., et al. (2005) A leukemia-enriched cDNA microarray platform identifies new transcripts with relevance to the biology of pediatric acute lymphoblastic leukemia. Haematologica 90, 890-898
4. Kovalenko, A., et al. (2003) The tumour suppressor CYLD negatively regulates NF-kappaB signalling by deubiquitination. Nature 424, 801-805
3 microliters of reagents (buffer in columns 3 and 4 as negative control and 1nM USP1/UAF1 complex in columns 1, 2, and 5-48) are dispensed into Greiner black solid bottom 1536-well assay plates. Compounds are then transferred via Kalypsys pin tool equipped with 1536-pin array (10nl slotted pins, V&P Scientific, San Diego, CA). Following an incubation step of 15 min at room temperature, 1ul of Ub-Rho substrate (150nM final concentration) is added to initiate the reaction. The plates are immediately centrifuged at 1000 rpm for 15 seconds, and subsequently transferred to a ViewLux high-throughput CCD imager (PerkinElmer) wherein kinetic measurements of fluorescence are acquired using 480 nm excitation/540 nm emission filter set (6 reads every 60 seconds, see Table 1). All reagents are diluted in an assay buffer consisting of 50mM HEPES (pH 7.8), 0.5mM EDTA, 0.1 mg/ml BSA, 1mM TCEP, and 0.01% Tween-20.
% is scaled to controls: 0 for no effect and ±100 for the full control effect; potency is read from the fitted curve at half-maximal effect.

Ubiquitin carboxyl-terminal hydrolase 1 (Homo sapiens), sequence (O94782 whole entry, looked up): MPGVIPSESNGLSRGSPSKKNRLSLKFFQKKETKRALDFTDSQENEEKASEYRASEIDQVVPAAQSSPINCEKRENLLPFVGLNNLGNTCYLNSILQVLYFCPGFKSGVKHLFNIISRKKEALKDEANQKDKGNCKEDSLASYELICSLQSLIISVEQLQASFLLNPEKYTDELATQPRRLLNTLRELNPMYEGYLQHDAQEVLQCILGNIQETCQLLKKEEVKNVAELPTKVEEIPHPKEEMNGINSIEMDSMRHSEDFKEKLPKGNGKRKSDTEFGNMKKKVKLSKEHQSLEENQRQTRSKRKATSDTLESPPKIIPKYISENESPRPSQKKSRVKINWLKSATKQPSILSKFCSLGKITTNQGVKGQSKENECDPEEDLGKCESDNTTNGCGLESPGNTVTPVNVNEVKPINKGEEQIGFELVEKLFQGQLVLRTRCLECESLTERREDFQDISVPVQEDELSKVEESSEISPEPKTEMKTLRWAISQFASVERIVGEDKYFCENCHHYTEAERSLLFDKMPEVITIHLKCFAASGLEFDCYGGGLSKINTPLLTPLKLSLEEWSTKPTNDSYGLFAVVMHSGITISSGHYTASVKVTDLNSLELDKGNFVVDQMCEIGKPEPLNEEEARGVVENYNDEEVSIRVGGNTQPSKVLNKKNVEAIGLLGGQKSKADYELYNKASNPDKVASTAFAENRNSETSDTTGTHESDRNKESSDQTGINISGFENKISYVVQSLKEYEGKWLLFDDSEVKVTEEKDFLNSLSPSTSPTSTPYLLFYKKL

Q: With `CCCCCCCCCCCCCCCC[N+](C)(C)C` as the compound, how does the Potency read?
A: Its Potency is 22.4 µM (active) and 31.6 µM (active).

Q: `CN1C2CCC1CC(OC(=O)c1cc(Cl)cc(Cl)c1)C2` (stereo not given) was tested. Which Potency did it give?
A: Its Potency is “inactive”.

Q: With `CC(C)Oc1cccnc1N(C)C1CCN(Cc2ccccc2)CC1` as the compound, how does the “activity change, negative = inhibition” value read?
A: Its value is -12% (inactive).

Q: How did the Potency turn out when `c1ccc(C2(c3ccccc3)CC2C2=NCCN2)cc1` (stereo not given) was run?
A: Its Potency is “inactive”.

Q: How did the “activity change, negative = inhibition” value turn out when `CC(=O)[C@H]1CCC2C3CC[C@H]4C[C@H](O)CC[C@]4(C)C3CC[C@@]21C` (stereo not given in full) was run?
A: Its value is -12.8% (inactive).

Q: With `Cn1cnc(CCN)c1` as the compound, how does the “activity change, negative = inhibition” value read?
A: Its value is 5.2% (inactive).

Q: For `Cc1nccc2c1[nH]c1ccccc12`, which Potency is on record?
A: Its Potency is “inactive”.

Q: Which “activity change, negative = inhibition” value does the source give for `O=C(O)Cc1cnc[nH]1` here?
A: Its value is -0.359% (inactive).

Q: How did the Potency turn out when `CCCCCCCCCC(CC)c1ccc(S(=O)(=O)O)cc1` (stereo not given) was run?
A: The Potency was 79.4 µM (active).

Q: For `C[C@@H]1O[C@H](C[N+](C)(C)C)C[C@H]1O`, which “activity change, negative = inhibition” value is on record?
A: The value was -19% (inactive).

Q: How did the Potency turn out when `CC[C@@]1(O)C(=O)OCc2c1cc1n(c2=O)Cc2cc3ccccc3nc2-1` was run?
A: The Potency was “inactive”.

Q: For `NC1CC1c1ccccc1` (stereo not given), which “activity change, negative = inhibition” value is on record?
A: The value was -9.89% (inactive).

Q: How did the “activity change, negative = inhibition” value turn out when `S=C(NC1CCCCC1)N1CCC(c2cnc[nH]2)CC1` was run?
A: The value was -1.58% (inactive).

Q: How did the “activity change, negative = inhibition” value turn out when `O=C(O)[C@@H]1CCN1` was run?
A: Its value is 0.137% (inactive).

Q: For `C[N+](C)(C)CC(=O)O`, which “activity change, negative = inhibition” value is on record?
A: The value was 6.12% (inactive).

Q: How did the “activity change, negative = inhibition” value turn out when `O=[N+]([O-])c1ccc([As](=O)(O)O)cc1` was run?
A: The value was 3.65% (inactive).

Q: How did the “activity change, negative = inhibition” value turn out when `O=C(Cc1ccc(Cl)c(Cl)c1)N1CCCCC1CN1CCCC1` (stereo not given) was run?
A: The value was -3.18% (inactive).

Q: Which Potency does the source give for `CN[C@@H]1C[C@@H](c2ccc(Cl)c(Cl)c2)c2ccccc21` here?
A: Its Potency is “inactive”.

Q: Which Potency does the source give for `NC(=O)CN1CC(O)CC1=O` (stereo not given) here?
A: The Potency was “inactive”.

Q: With `C1CCC(NC2CCCCC2)CC1` as the compound, how does the “activity change, negative = inhibition” value read?
A: The value was -7.47% (inactive).

Q: How did the “activity change, negative = inhibition” value turn out when `CCCN1CCO[C@@H]2c3cc(O)ccc3OC[C@@H]21` was run?
A: Its value is 8.83% (inactive).

Q: For `CCCCc1ccc(C(=O)O)nc1`, which Potency is on record?
A: The Potency was “inactive”.

Q: With `O=C1C(I)=CC(=C(c2cc(I)c(O)c(I)c2)c2ccccc2C(=O)O)C=C1I` as the compound, how does the Potency read?
A: Its Potency is 25.1 µM (active).

Q: Which Potency does the source give for `C=CCN1CC[C@]23CCCCC2[C@H]1Cc1ccc(O)cc13` (stereo not given in full) here?
A: The Potency was “inactive”.

Q: For `CC(=O)OCC1=C(C(=O)O)N2C(=O)[C@@H](N)[C@@H]2SC1`, which “activity change, negative = inhibition” value is on record?
A: Its value is 1.5% [at 54.9 µM] (inactive).

Q: Which “activity change, negative = inhibition” value does the source give for `NCCc1c[nH]c2ccccc12` here?
A: The value was -7.69% (inactive).

Q: `C[C@]12CCC(=O)C(O)=C1CC[C@@H]1[C@H]3CCC(=O)[C@@]3(C)CC[C@@H]12` was tested. Which “activity change, negative = inhibition” value did it give?
A: The value was -9.96% (inactive).

Q: Which “activity change, negative = inhibition” value does the source give for `Oc1ccc2c3c1O[C@H]1c4[nH]c5c(c4C[C@@]4(O)[C@@H](C2)N(CC2CC2)CC[C@]314)C[C@@]1(O)[C@H]2Cc3ccc(O)c4c3[C@@]1(CCN2CC1CC1)[C@H]5O4` here?
A: The value was 0.449% (inactive).

Q: How did the “activity change, negative = inhibition” value turn out when `COc1cc(C(O)CN)ccc1O` (stereo not given) was run?
A: Its value is -2.79% (inactive).

Q: Which “activity change, negative = inhibition” value does the source give for `NCc1cc(=O)[nH]o1` here?
A: Its value is -3.73% (inactive).

Q: With `CC[C@@H](C(N)=O)N1CCCC1=O` as the compound, how does the “activity change, negative = inhibition” value read?
A: Its value is -3.84% (inactive).

Q: `CC(C)NC(C)Cc1ccc(I)cc1` (stereo not given) was tested. Which Potency did it give?
A: Its Potency is “inactive”.

Q: With `CNCCc1ccc(O)c(O)c1` as the compound, how does the “activity change, negative = inhibition” value read?
A: Its value is -3.78% (inactive).

Q: How did the Potency turn out when `CCCN1CCO[C@@H]2c3cc(O)ccc3OC[C@H]21` was run?
A: Its Potency is “inactive”.

Q: With `CCCN(CCC)C1CCc2ccc(O)cc2C1` (stereo not given) as the compound, how does the “activity change, negative = inhibition” value read?
A: The value was -7.36% (inactive).

Q: For `O=C(O)COc1ccccc1`, which “activity change, negative = inhibition” value is on record?
A: The value was 1.72% (inactive).

Q: For `C[C@]12N[C@H](Cc3ccccc31)c1ccccc12`, which “activity change, negative = inhibition” value is on record?
A: Its value is -13.4% (inactive).

Q: For `O=C(O)CC[N+](=O)[O-]`, which “activity change, negative = inhibition” value is on record?
A: The value was -4.31% (inactive).

Q: How did the “activity change, negative = inhibition” value turn out when `CC(=O)NCCc1c[nH]c2ccccc12` was run?
A: Its value is -0.35% (inactive).

Q: How did the Potency turn out when `O=C1CCCN1CC#CCN1CCCC1` was run?
A: The Potency was “inactive”.
